Potency and affinity values are given separately.
Key:
Staphylococcus aureus = conditions: Concentration 32 ug.mL-1; ASSAY_TEST Inhibition of Bacterial Growth; detection method Absorption (OD600); MEDIA CAMHB; plate type 384well; NBS; CORNING #3640; time 18 hr
Escherichia coli = conditions: Concentration 32 ug.mL-1; ASSAY_TEST Inhibition of Bacterial Growth; detection method Absorption (OD600); MEDIA CAMHB; plate type 384well; NBS; CORNING #3640; time 18 hr

Question: How did the Inhibition (Staphylococcus aureus) turn out when `COc1ccc2c(c1)C(=O)C(=Cc1cccnc1Cl)CC2` was run?
Answer: 6.88%

Question: And the Inhibition (Escherichia coli)?
Answer: -2.48%

Question: `COc1ccc2c(c1)C(=O)C(=Cc1ccco1)CC2` was tested. Which Inhibition (Staphylococcus aureus) did it give?
Answer: 20.52%

Question: And the Inhibition (Escherichia coli)?
Answer: 4.79%

Question: How did the Inhibition (Staphylococcus aureus) turn out when `COc1ccc2c(c1)CCC(=Cc1cncc(Br)c1)C2=O` was run?
Answer: 0.4%

Question: And the Inhibition (Escherichia coli)?
Answer: -0.04%

Question: How did the Inhibition (Staphylococcus aureus) turn out when `COc1ccc(/C=C/C(=O)c2ccc(OCc3ccc(Br)cc3)cc2)cc1OC` was run?
Answer: -11.78%

Question: What about the Inhibition (Escherichia coli) of the same compound?
Answer: -9.61%

Question: With `COc1ccc2c(c1)CCC(=Cc1cccnc1Cl)C2=O` as the compound, how does the Inhibition (Staphylococcus aureus) read?
Answer: 1.26%

Question: What about the Inhibition (Escherichia coli) of the same compound?
Answer: -0.89%

Question: Which Inhibition (Staphylococcus aureus) does the source give for `COc1ccc2c(c1)CCC(=Cc1cnccc1OC)C2=O` here?
Answer: 0.49%

Question: What about the Inhibition (Escherichia coli) of the same compound?
Answer: -6.17%

Question: What does the source list for `COc1ccc2c(c1)CCC(=Cc1ccc(OC)nc1)C2=O`?
Answer: Inhibition (Staphylococcus aureus): -4.04%; Inhibition (Escherichia coli): 1.52%

Question: Which Inhibition (Staphylococcus aureus) does the source give for `COc1cccc2c1CCC(=Cc1cccc(C=C3CCc4c(OC)cccc4C3=O)c1)C2=O` here?
Answer: -26.12%

Question: What about the Inhibition (Escherichia coli) of the same compound?
Answer: -22.27%

Question: Which results are given for `COc1ccc2c(c1)CCC(=Cc1ccco1)C2=O`?
Answer: Inhibition (Staphylococcus aureus): 19.21%; Inhibition (Escherichia coli): 7.9%

Question: With `COc1ccc2c(c1)C(=O)C(=Cc1cccnc1Cl)CC2.Cl` as the compound, how does the Inhibition (Staphylococcus aureus) read?
Answer: 20.04%

Question: What about the Inhibition (Escherichia coli) of the same compound?
Answer: 2.21%

Question: How did the Inhibition (Staphylococcus aureus) turn out when `COc1ccc2c(c1)CCC(=Cc1cccnc1)C2=O` was run?
Answer: 11.8%

Question: What about the Inhibition (Escherichia coli) of the same compound?
Answer: 5.55%

Question: `COc1ccc2c(c1)CCC(=Cc1cccnc1Br)C2=O` was tested. Which Inhibition (Staphylococcus aureus) did it give?
Answer: 11.61%

Question: And the Inhibition (Escherichia coli)?
Answer: -5.29%

Question: `COc1cc2c(cc1OC)C(=O)C(=Cc1ccoc1)CC2` was tested. Which Inhibition (Staphylococcus aureus) did it give?
Answer: 22.02%

Question: What about the Inhibition (Escherichia coli) of the same compound?
Answer: 2.08%

Question: Which Inhibition (Staphylococcus aureus) does the source give for `Cc1ccc(C=C2CN(C(=O)OC(C)(C)C)C/C(=C\c3ccc(C)cc3C)C2=O)c(C)c1` here?
Answer: 9.56%

Question: And the Inhibition (Escherichia coli)?
Answer: -6.82%

Question: What does the source list for `COc1ccc2c(c1)C(=O)C(=Cc1cnccc1OC)CC2`?
Answer: Inhibition (Staphylococcus aureus): 16.33%; Inhibition (Escherichia coli): 1.39%

Question: How did the Inhibition (Staphylococcus aureus) turn out when `COc1ccc2c(c1)CCC(=Cc1ccoc1)C2=O` was run?
Answer: 24.71%

Question: And the Inhibition (Escherichia coli)?
Answer: 8.45%

Question: With `COc1ccc2c(c1)C(=O)C(=Cc1cccc(C=C3CCc4ccc(OC)cc4C3=O)c1)CC2` as the compound, how does the Inhibition (Staphylococcus aureus) read?
Answer: 5.74%

Question: What about the Inhibition (Escherichia coli) of the same compound?
Answer: 2.05%

Question: `CC(C)(C)OC(=O)N1CC(=Cc2ccco2)C(=O)/C(=C/c2ccco2)C1` was tested. Which Inhibition (Staphylococcus aureus) did it give?
Answer: 17.59%

Question: And the Inhibition (Escherichia coli)?
Answer: 1.8%

Question: Which Inhibition (Staphylococcus aureus) does the source give for `COc1ccc2c(c1)C(=O)C(=Cc1cccnc1Br)CC2` here?
Answer: 5.72%

Question: And the Inhibition (Escherichia coli)?
Answer: 0.26%

Question: With `COc1cccc2c1CCC(=Cc1ccco1)C2=O` as the compound, how does the Inhibition (Staphylococcus aureus) read?
Answer: 13.6%

Question: And the Inhibition (Escherichia coli)?
Answer: 5.5%

Question: What does the source list for `COc1ccc2c(c1)CCC(=Cc1ccccn1)C2=O`?
Answer: Inhibition (Staphylococcus aureus): 14.37%; Inhibition (Escherichia coli): 1.84%

Question: For `COc1ccc2c(c1)C(O)C(=Cc1cccnc1Cl)CC2` (configuration not stated), which Inhibition (Staphylococcus aureus) is on record?
Answer: 5.45%

Question: What about the Inhibition (Escherichia coli) of the same compound?
Answer: 4.12%

Question: Which Inhibition (Staphylococcus aureus) does the source give for `CC(C)(C)OC(=O)N1CC(=Cc2ccoc2)C(=O)/C(=C/c2ccoc2)C1` here?
Answer: 3.94%

Question: And the Inhibition (Escherichia coli)?
Answer: -5.28%

Question: How did the Inhibition (Staphylococcus aureus) turn out when `COc1ccc2c(c1)CCC(=Cc1ccncc1)C2=O` was run?
Answer: 16.04%

Question: What about the Inhibition (Escherichia coli) of the same compound?
Answer: 3.11%

Question: `COc1cc2c(cc1OC)C(=O)C(=Cc1ccco1)CC2` was tested. Which Inhibition (Staphylococcus aureus) did it give?
Answer: 23.29%

Question: What about the Inhibition (Escherichia coli) of the same compound?
Answer: 6.96%

Question: Which results are given for `COc1cccc2c1CCC(=Cc1ccoc1)C2=O`?
Answer: Inhibition (Staphylococcus aureus): 21.03%; Inhibition (Escherichia coli): -0.51%

Question: What does the source list for `COc1ccc2c(c1)C(=O)C(=Cc1ccoc1)CC2`?
Answer: Inhibition (Staphylococcus aureus): 24.21%; Inhibition (Escherichia coli): 0.87%

Question: How did the Inhibition (Staphylococcus aureus) turn out when `COc1ccc2c(c1)C(=O)C(=Cc1cccnc1)CC2` was run?
Answer: 17.94%

Question: And the Inhibition (Escherichia coli)?
Answer: 4.25%

Question: For `COc1ccc2c(c1)C(=O)C(=Cc1cccnc1OC)CC2`, which Inhibition (Staphylococcus aureus) is on record?
Answer: 16.7%

Question: And the Inhibition (Escherichia coli)?
Answer: 4.57%

Question: Which Inhibition (Staphylococcus aureus) does the source give for `COc1ccc2c(c1)C(=O)C(=Cc1cncc(Br)c1)CC2` here?
Answer: 75.2%

Question: And the Inhibition (Escherichia coli)?
Answer: 2%

Question: `COc1ccc2c(c1)C(=O)C(=Cc1ccccn1)CC2` was tested. Which Inhibition (Staphylococcus aureus) did it give?
Answer: 11.08%

Question: And the Inhibition (Escherichia coli)?
Answer: 3.58%
